Among the test systems are HCT-15 colon; HT29 colon; SNB-19 CNS; U251 CNS; PC-3 prostate; SK-MEL-5 melanoma; UACC-62 melanoma; LOX IMVI melanoma; SK-MEL-28 melanoma; SK-MEL-2 melanoma; EKVX NSCLC; SN12C renal; UO-31 renal; TK-10 renal; ACHN renal; CAKI-1 renal; CCRF-CEM leukemia; MOLT-4 leukemia; SNB-75 CNS; A498 renal.
Common to all, as to assay: NCI-60 one-dose screen, 48 h (100 = growth as untreated, 0 = no growth, -100 = all killed)
What all share (settings): 10 µM unless noted

About 83,000 compounds went through this panel and 20% of them were active in at least one assay; those are over-represented in the sample as a whole.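 Activity criterion: percent growth below 10, measured after cells in 96-well plates were exposed to a single compound concentration for 48 hours.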 Values without a mark were called inactive. Active and inactive are the calls of the source.

As for `CCOC(=O)CCN(CC(C)C)C(=S)Nc1ccccc1`, the growth in the assay on HCT-15 colon is 99.5%; with HT29 colon, 105%; with SNB-19 CNS it was 99.9%; in the assay on U251 CNS it was 100%; with PC-3 prostate, 105%; with SK-MEL-5 melanoma it was 102%. Also, the growth with UACC-62 melanoma is 99.8%; in the assay on LOX IMVI melanoma it was 105%; with SK-MEL-28 melanoma, 106%; in the assay on SK-MEL-2 melanoma, 102%; in the assay with EKVX NSCLC, 100%; in the assay with SN12C renal, 98.3%. Also, the growth is 94.4% in the assay with UO-31 renal; 104% in the assay with TK-10 renal; 101% with ACHN renal; 102% in the assay with CAKI-1 renal; 118% with CCRF-CEM leukemia; 100% in the assay with MOLT-4 leukemia.
Consider `Cc1nn(-c2ccccc2)c(Cl)c1/C=N\N=c1/sc2ccccc2n1C`, for which the growth in the assay on HCT-15 colon is 103%; in the assay on SNB-75 CNS it was 107%; in the assay with SNB-19 CNS it was 98.6%; with U251 CNS, 103%; in the assay on PC-3 prostate it was 89.5%; in the assay on SK-MEL-5 melanoma, 104%. Besides, the growth is 87.1% in the assay on UACC-62 melanoma; 117% in the assay with LOX IMVI melanoma; 103% with SK-MEL-28 melanoma; 114% with SK-MEL-2 melanoma; 110% with EKVX NSCLC; 86.8% with SN12C renal. In addition, the growth in the assay on UO-31 renal is 93%; in the assay on TK-10 renal, 99.1%; in the assay with ACHN renal it was 107%; in the assay on CAKI-1 renal it was 101%; in the assay on A498 renal it was 83.1%; in the assay with CCRF-CEM leukemia, 92.7%.
For the compound `CCCCCOc1ccc(/C=N/Nc2cc(C)nc3ccc(Cl)cc23)cc1`, the growth with HCT-15 colon is -93.8% (active); with HT29 colon, -18.9% (active); in the assay on SNB-19 CNS it was 16.9%; in the assay with U251 CNS, -75% (active); in the assay on PC-3 prostate, 9.76% (active); in the assay on SK-MEL-5 melanoma it was 74.2%. The growth with UACC-62 melanoma is 83.6%; in the assay on LOX IMVI melanoma, -96.9% (active); in the assay on SK-MEL-28 melanoma, -85.8% (active); with SK-MEL-2 melanoma, 93.1%; with EKVX NSCLC, 66.7%; in the assay on SN12C renal, -88.1% (active). Further, the growth was -99.6% (active) with UO-31 renal; -22.5% (active) with TK-10 renal; -73.5% (active) in the assay with ACHN renal; 28.7% with CAKI-1 renal; 1.69% (active) with CCRF-CEM leukemia; -38.9% (active) in the assay with MOLT-4 leukemia.
Take `O=C(CCN1CCCC1)Nc1ccc2c(NCc3ccccc3)c3ccccc3nc2c1`: the growth is 20.6% in the assay with HCT-15 colon; 3.9% (active) in the assay with HT29 colon; 5.52% (active) with SNB-19 CNS; 1.05% (active) in the assay on U251 CNS; -4.59% (active) in the assay on PC-3 prostate; 17.2% in the assay on SK-MEL-5 melanoma. Besides, the growth in the assay on UACC-62 melanoma is -16.1% (active); in the assay on LOX IMVI melanoma, -45.6% (active); in the assay with SK-MEL-2 melanoma, -1.81% (active); in the assay on EKVX NSCLC it was 4.75% (active); with SN12C renal it was -5.99% (active); with UO-31 renal, 1.35% (active). The growth is 1.15% (active) in the assay with TK-10 renal; 9.88% (active) in the assay on ACHN renal; 5.35% (active) in the assay with CAKI-1 renal; -23.6% (active) in the assay on CCRF-CEM leukemia; -17.5% (active) with MOLT-4 leukemia.
For the compound `COc1cc(/C=C\c2cc(/C=C\c3ccc(O)c(OC)c3)n(C(=O)COc3ccccc3)n2)ccc1O`, the growth in the assay on HCT-15 colon is 9.64% (active); in the assay with HT29 colon, -33.2% (active); in the assay on SNB-19 CNS, 14.8%; with U251 CNS, 8.81% (active); with PC-3 prostate, 8.49% (active); with SK-MEL-5 melanoma, -28.8% (active). The growth is 4.88% (active) in the assay with UACC-62 melanoma; 3.23% (active) in the assay on LOX IMVI melanoma; 18.4% with SK-MEL-28 melanoma; -18.7% (active) in the assay with SK-MEL-2 melanoma; 28.1% in the assay with EKVX NSCLC; 15.7% in the assay with SN12C renal. The growth is 12.7% in the assay on TK-10 renal; 18% in the assay on ACHN renal; 24.2% in the assay on CAKI-1 renal; 11.2% in the assay with A498 renal; 6.79% (active) in the assay with CCRF-CEM leukemia.
In the case of `O=C1c2ccc3c4c(ccc(c24)C(=O)N1CCCNCc1ccccc1F)C(=O)N(CCCNCc1ccccc1F)C3=O`, the growth in the assay on HCT-15 colon is -60.6% (active); with HT29 colon it was -77% (active); in the assay on SNB-19 CNS it was -64.3% (active); in the assay with U251 CNS, -85.6% (active); in the assay with PC-3 prostate it was -59.1% (active); with SK-MEL-5 melanoma, -96.2% (active). In addition, the growth in the assay on UACC-62 melanoma was -57.6% (active); with LOX IMVI melanoma, -71.9% (active); in the assay with SK-MEL-28 melanoma, -93.6% (active); with SK-MEL-2 melanoma, -82.9% (active); in the assay with EKVX NSCLC it was -56.5% (active); in the assay on SN12C renal, -75.7% (active). The growth in the assay on UO-31 renal is -58% (active); with TK-10 renal, -85.8% (active); in the assay on ACHN renal, -47.1% (active); in the assay on CAKI-1 renal it was -22.8% (active); in the assay with CCRF-CEM leukemia, -11.7% (active); with MOLT-4 leukemia, -28.9% (active).
Consider `CCc1ccc(CNc2ccc(N3CCOCC3)c(C(=O)O)c2)cc1`, for which the growth with HCT-15 colon was 104%; in the assay with HT29 colon it was 96.4%; in the assay on SNB-19 CNS it was 107%; with U251 CNS it was 103%; with PC-3 prostate, 106%; in the assay on SK-MEL-5 melanoma, 102%. Moreover, the growth is 102% with UACC-62 melanoma; 96.8% in the assay on LOX IMVI melanoma; 107% with SK-MEL-28 melanoma; 82.7% in the assay with SK-MEL-2 melanoma; 98.3% in the assay on EKVX NSCLC; 108% with SN12C renal. Besides, the growth in the assay on UO-31 renal is 89.5%; in the assay with TK-10 renal it was 94%; in the assay on ACHN renal, 103%; with CAKI-1 renal it was 97.2%; with CCRF-CEM leukemia it was 102%; in the assay on MOLT-4 leukemia it was 99.2%.
Take `CC1=CCC(OC(=O)C(C)(O)CCC(O)(C(=O)OC2(C)C=CC(O)(C(C)C)CC2)C(C)C)(C(C)C)CC1` (stereo not given): the growth in the assay on HCT-15 colon was 103%; in the assay with HT29 colon, 104%; in the assay with SNB-75 CNS, 92.5%; in the assay with SNB-19 CNS it was 102%; in the assay with U251 CNS it was 98.3%; in the assay with PC-3 prostate, 113%. Moreover, the growth in the assay on SK-MEL-5 melanoma is 101%; in the assay with UACC-62 melanoma, 98.1%; in the assay with SK-MEL-28 melanoma, 114%; with SK-MEL-2 melanoma, 108%; in the assay with EKVX NSCLC it was 99%; with SN12C renal, 98.9%. The growth in the assay with UO-31 renal was 88.6%; in the assay with TK-10 renal it was 95.6%; in the assay on ACHN renal it was 111%; with CAKI-1 renal it was 95%; with CCRF-CEM leukemia it was 102%; in the assay on MOLT-4 leukemia, 109%.
With `C=C1C(=O)O[C@H]2[C@H]1CC/C(CNC(=O)C(C)c1ccc(CC(C)C)cc1)=C\CC[C@@]1(C)O[C@@H]21` (stereo not given in full), the growth was -55.7% (active) with HCT-15 colon; -52.4% (active) with HT29 colon; 48.9% in the assay on SNB-19 CNS; 45.2% with U251 CNS; 16.6% in the assay on PC-3 prostate; 61.3% in the assay on SK-MEL-5 melanoma. In addition, the growth with UACC-62 melanoma is -27.2% (active); in the assay with LOX IMVI melanoma, -80.3% (active); in the assay with SK-MEL-28 melanoma it was -76.9% (active); with SK-MEL-2 melanoma it was 32.9%; in the assay with EKVX NSCLC, 0% (active); in the assay with SN12C renal, -0.803% (active). For the same compound, the growth in the assay on UO-31 renal was -99.7% (active); with TK-10 renal it was -61% (active); with ACHN renal, -95.9% (active); in the assay with CAKI-1 renal it was -7.71% (active); in the assay on CCRF-CEM leukemia it was -1.13% (active); with MOLT-4 leukemia, 0.34% (active).

The record behind these values is PubChem BioAssay (NCI).
